Results published in PubChem BioAssay (Tox21).
“And” between values parts separate entries of the source, which are not always exact repeats. Equal values may be shown once. Inconclusive results are not listed. Where a call stands in place of a potency, no number is given. The source holds several records for some structures; these can differ, active in one and inactive in another. The source made the active and inactive calls. Unless noted, the call rests on the fitted dose curve; in most records, active means well fitted curve in the direction sought with a large enough effect in the repeat runs; inconclusive means weak or mixed curves; inactive means no such curve, though single readings can be large; an effect the other way counts as inactive or inconclusive.

Columns and labels:
[1] = qHTS assay for small molecules that induce genotoxicity in human embryonic kidney cells expressing luciferase-tagged ATAD5 (AID 651632); further: nearly all actives have a fitted effect of over 15% in size
Outline: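 Test compounds were delivered by pin tool onto HEK293T reporter cells (2,000/well) expressing ATAD5 fused to luciferase. After 16 hr at 37C, 5% CO2, Amplite was added for 30 min at room temperature and luminescence was measured.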

[2] = qHTS assay for small molecule agonists of the p53 signaling pathway - cell viability (AID 651633; calls by dose curve; further: nearly all actives have a fitted effect of over 30% in size; further: potency means the concentration at half of the fitted maximal effect)
Outline: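 p53RE-bla cells were treated with compound for 16 hours at 37 C. Cytotoxicity was then measured as CellTiter-Glo luminescence after 30 min at room temperature.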

[3] = qHTS assay for small molecule disruptors of the mitochondrial membrane potential - cell viability (AID 720634; calls by dose curve; further: nearly all actives have a fitted effect of over 20% in size; further: potency means the concentration at half of the fitted maximal effect)
Outline: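 Same-well counter-screen: following the MMP dye addition, CellTiter-Glo was added to 1 hr compound-treated HepG2 cells and luminescence read after 30 min at room temperature.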

[4] = qHTS assay for small molecule disruptors of the mitochondrial membrane potential (AID 720635); further: potency means the concentration at half of the fitted maximal effect
Outline: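 HepG2 cells exposed to compound 1 hr at 37C, then Mito-MPS dye 30 min. Ratio read of aggregate (540/590 nm) versus monomer (490/535 nm) fluorescence.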

[5] = qHTS assay to test for compound auto fluorescence at 590 nm (red) in HepG2 cells (AID 720674)
Outline: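 Seeding: 2,000 HepG2 cells/well, MEM/10% FBS, overnight 37 C. Dosing: compound vs DMSO. Incubation: 1 hr, 37 C, 5% CO2. Read: fluorescence 540 ex/590 em, Rose Bengal sodium as red reference.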

[6] = qHTS assay to test for compound auto fluorescence at 460 nm (blue) in HEK293 cells (AID 720678)
Outline: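 Blue read-out at excitation 405 nm and emission 460 nm follows overnight compound exposure of HEK293 cells at 37C in 5% CO2. Activity is given as auto fluorescence equivalency to triamterene.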

[7] = qHTS assay to test for compound auto fluorescence at 590 nm (red) in HEK293 cells (AID 720679)
Outline: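 Red channel, Ex/Em 540/590nm; signal expressed as equivalency to Rose Bengal sodium. HEK293, 2,000 cells/well, 10% dialyzed FBS; 23 nL compound pinned after 4-5 hr attachment; overnight 37C/5% CO2 before reading.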

[8] = qHTS assay to test for compound auto fluorescence at 535 nm (green) in HEK293 cells (AID 720680)
[9] = qHTS assay to test for compound auto fluorescence at 460 nm (blue) in HEK293 cell free culture (AID 720681)
Outline: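 Compounds were added to cell-free DMEM with 10% FBS and fluorescence read directly. The blue channel used 405 nm excitation and 460 nm emission, with triamterene as the reference fluorophore.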

[10] = qHTS assay to test for compound auto fluorescence at 535 nm (green) in HEK293 cell free culture (AID 720682)
Outline: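 Green-channel intensity (Ex/Em 485/535 nm) was recorded from compound-treated wells containing only DMEM with 10% FBS. Fluorescein provided the equivalency standard.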

[11] = qHTS assay to test for compound auto fluorescence at 590 nm (red) in HEK293 cell free culture (AID 720683)
Outline: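 Cell-free wells of DMEM with 10% FBS received compound, and intrinsic fluorescence was read at excitation/emission 540/590 nm. Values expressed as equivalence to Rose Bengal sodium.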

[12] = qHTS assay to test for compound auto fluorescence at 590 nm (red) in HepG2 cell free culture (AID 720684)
Outline: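 Rose Bengal sodium served as the reference for red signal. Test compounds were dispensed into serum-containing MEM (10% FBS) without cells, and plates were read at 540/590 nm.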

[13] = qHTS assay to test for compound auto fluorescence at 460 nm (blue) in HepG2 cell free culture (AID 720685)
Outline: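 Cell-free plates of MEM plus 10% FBS received 23 nL compound or DMSO vehicle; blue-channel (405/460 nm) intensity scored against triamterene as reference fluorophore.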

[14] = qHTS assay to test for compound auto fluorescence at 460 nm (blue) in HepG2 cells (AID 720687)
Outline: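 HepG2 cells in MEM with 10% FBS, attached overnight at 37 C, were exposed to compound or DMSO for 1 hr at 37 C, 5% CO2. Blue fluorescence was read at 405/460 nm, with triamterene as reference fluorophore.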

[15] = target: Glucocorticoid receptor (Homo sapiens) (UniProt P04150); test: qHTS assay to identify small molecule antagonists of the glucocorticoid receptor (GR) signaling pathway (AID 720692; active means well fitted inhibition curve with a large enough effect in the signal ratio in the repeat runs, not every such curve was filed as active; the % refers to the signal ratio; further: potency means the concentration at half of the fitted maximal effect)
Sequence of Glucocorticoid receptor (Homo sapiens) (P04150 whole entry, looked up): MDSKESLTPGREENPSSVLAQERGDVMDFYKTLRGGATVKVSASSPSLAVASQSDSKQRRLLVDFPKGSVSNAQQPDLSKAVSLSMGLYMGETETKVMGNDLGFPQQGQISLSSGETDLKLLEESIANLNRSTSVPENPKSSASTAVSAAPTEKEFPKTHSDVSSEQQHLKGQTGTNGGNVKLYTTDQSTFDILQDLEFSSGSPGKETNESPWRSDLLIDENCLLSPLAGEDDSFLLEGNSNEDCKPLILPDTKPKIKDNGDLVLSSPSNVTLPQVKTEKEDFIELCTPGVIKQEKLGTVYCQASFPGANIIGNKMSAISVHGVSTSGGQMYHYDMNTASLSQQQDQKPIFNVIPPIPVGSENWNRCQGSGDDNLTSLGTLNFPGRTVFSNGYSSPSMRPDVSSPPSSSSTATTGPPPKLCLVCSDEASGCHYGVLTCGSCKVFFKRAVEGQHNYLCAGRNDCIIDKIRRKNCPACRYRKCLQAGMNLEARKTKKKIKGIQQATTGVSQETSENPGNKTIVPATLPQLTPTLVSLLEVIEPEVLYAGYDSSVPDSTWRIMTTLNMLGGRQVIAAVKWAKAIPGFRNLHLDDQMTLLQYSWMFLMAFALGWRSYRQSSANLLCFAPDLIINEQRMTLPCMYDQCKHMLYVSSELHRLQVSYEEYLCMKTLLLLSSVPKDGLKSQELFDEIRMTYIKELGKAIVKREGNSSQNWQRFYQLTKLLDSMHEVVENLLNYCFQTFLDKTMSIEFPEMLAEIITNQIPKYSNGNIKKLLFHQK
Outline: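 GRE-bla HeLa line, dex-stimulated (5 nM final). Compound exposure 18 h, 37 C. Beta-lactamase FRET read after 2 h RT substrate.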

[16] = qHTS assay for small molecules that induce genotoxicity in human embryonic kidney cells expressing luciferase-tagged ATAD5 - cell viability (AID 651634; calls by dose curve; further: nearly all actives have a fitted effect of over 25% in size; further: potency means the concentration at half of the fitted maximal effect)
Outline: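 Quantitative high-throughput format. HEK293T cells expressing ATAD5 fused to luciferase were plated at 2,000 cells/well and treated 15.5 hr with compound versus DMSO. Viability was determined by fluorescent live-cell protease substrate, 30 min at 37C.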

[17] = qHTS assay to test for compound auto fluorescence at 535 nm (green) in HepG2 cells (AID 720675)
[18] = qHTS assay to test for compound auto fluorescence at 535 nm (green) in HepG2 cell free culture (AID 720686)
[19] = target: Glucocorticoid receptor (Homo sapiens) (UniProt P04150); test: qHTS assay to identify small molecule agonists of the glucocorticoid receptor (GR) signaling pathway (AID 720691; active means well fitted activation curve with a large enough effect in the signal ratio in the repeat runs, not every such curve was filed as active; the % refers to the signal ratio); conditions: GR-bla HeLa, beta-lactamase reporter ratio, 18 h; activation: at 62.4 µM (top of the series)
Outline: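 A HeLa cervical cancer line expressing GR and a glucocorticoid response element-driven beta-lactamase gene is treated with compounds for 18 h; LiveBLAzer B/G FRET substrate is then applied and fluorescence read.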

SMILES	Potency [1]	Potency [2]	Potency [3]	Potency [4]	Potency [5]	Potency [6]	Potency [7]	outcome [8]	Potency [9]	outcome [10]	Potency [11]	Potency [12]	Potency [13]	Potency [14]	Potency [15]	Potency [16]	Potency [17]	Potency [18]	Potency [19]
Clc1ccccc1C(c1ccccc1)(c1ccccc1)n1ccnc1	inactive	19.3 µM (active)	inactive and 54.5 µM (active)	10.1 µM (active) and 9.69 µM (active)	inactive	inactive	inactive	inactive	inactive	inactive	inactive	inactive	inactive	inactive	7.23 µM (active)	–	–	–	–
C/C=C1/C(=O)C[C@H]2[C@@H]3CCC4=CC(=O)CC[C@]4(C)[C@H]3CC[C@]12C	inactive	–	inactive	inactive	inactive	inactive	inactive	inactive	inactive	inactive	inactive	inactive	inactive	inactive	–	inactive	inactive	–	–
CCC(Cl)C(Cl)C(Cl)CC(Cl)C(Cl)C(C)Cl (stereo unspecified)	inactive	–	inactive	24.3 µM (active)	inactive	inactive	–	inactive	inactive	inactive	inactive	inactive	inactive	inactive	–	inactive	inactive	inactive	inactive
Fc1ccc([C@@H]2CCNC[C@H]2COc2ccc3c(c2)OCO3)cc1	inactive	33.5 µM (active)	inactive	–	inactive	inactive	inactive	inactive	inactive	inactive	inactive	inactive	inactive	inactive	–	–	inactive	inactive	inactive
Oc1ccc(N=Nc2ccccc2)cc1	–	inactive	6.95 µM (active)	3.1 µM (active)	inactive	inactive	inactive	inactive	inactive	inactive	–	inactive	–	inactive	–	–	inactive	inactive	–
O=C(OCC1CO1)C1CCCCC1C(=O)OCC1CO1 (stereo unspecified)	–	inactive	inactive	inactive	inactive	inactive	inactive	inactive	inactive	–	inactive	inactive	inactive	inactive	–	inactive	inactive	inactive	inactive
CCCCC(CC)COP(=O)(O)OCC(CC)CCCC (stereo unspecified)	–	61.3 µM (active) and 27.3 µM (active)	inactive	68.7 µM (active)	inactive	inactive	inactive	inactive	inactive	inactive	inactive	inactive	inactive	inactive	49.1 µM (active)	inactive	inactive	inactive	–
CCC(C)Nc1ccc(NC(C)CC)cc1 (stereo unspecified)	–	14 µM (active)	44.1 µM (active)	8.8 µM (active)	inactive	inactive	inactive	–	inactive	inactive	inactive	inactive	inactive	inactive	–	inactive	inactive	inactive	–
CCCCCCCCCCCC(=O)NCCCN(C)C	–	27.3 µM (active)	–	–	inactive	inactive	inactive	inactive	inactive	inactive	inactive	inactive	inactive	inactive	–	–	inactive	inactive	–
COc1cccc(N)c1	–	inactive	inactive	–	inactive	inactive	inactive	inactive	inactive	inactive	–	inactive	inactive	inactive	–	13.8 µM (active)	inactive	inactive	inactive
CCCCc1oc2ccc(NS(C)(=O)=O)cc2c1C(=O)c1ccc(OCCCN(CCCC)CCCC)cc1	–	29.8 µM (active)	29.8 µM (active)	9.44 µM (active)	inactive	inactive	inactive	–	inactive	–	inactive	inactive	inactive	inactive	–	26.6 µM (active)	inactive	inactive	–
O=C(N/N=C/c1ccccc1O)c1ccncc1	–	3.76 µM (active)	inactive	–	inactive	inactive	inactive	inactive	inactive	inactive	inactive	inactive	–	–	–	–	inactive	inactive	–
On1ccccc1=S	–	inactive	inactive	0.762 µM (active)	inactive	inactive	inactive	–	inactive	inactive	inactive	inactive	–	inactive	–	–	inactive	inactive	inactive
CCc1cc(Cc2cc(CC)c(N)c(CC)c2)cc(CC)c1N	–	–	–	27.3 µM (active)	inactive	inactive	–	–	inactive	inactive	–	inactive	–	inactive	43.6 µM (active)	inactive	inactive	–	–
